# Laboratory results taken from paper PMC7862700, “An all-to-all approach to the identification of sequence-specific readers for epigenetic DNA modifications on cytosine”.
# Tests used:
# Experiment in all cases: DAPPL (digital affinity profiling via proximity ligation, sequencing); 10 mM Tris-HCl pH 7.5, 50 mM NaCl, 1 mM DTT, 4% glycerol, room temperature, 30 min; GST-TFs on glutathione beads, 16-mer random dsDNA library, 0.1% formaldehyde crosslink after washing; high values mean tight binding
# Settings in all cases: protein: recombinant; tags: N-terminal GST; dsDNA, one strand shown
# FEV = molecular target: T1, FEV (Homo sapiens, UniProt Q99581 1-238)
# T1 sequence: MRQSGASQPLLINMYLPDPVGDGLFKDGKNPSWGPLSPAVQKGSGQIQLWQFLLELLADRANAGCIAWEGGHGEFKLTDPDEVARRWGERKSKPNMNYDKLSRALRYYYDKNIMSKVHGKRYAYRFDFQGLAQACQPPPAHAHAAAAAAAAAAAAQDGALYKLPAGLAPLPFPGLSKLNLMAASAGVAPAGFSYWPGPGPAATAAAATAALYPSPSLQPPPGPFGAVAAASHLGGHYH
# Procedure, shortened: (§1)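 Yeast served to express human transcription factors as GST fusions, which were then captured on glutathione beads and labelled with DNA barcodes. Pooled with a tag-only sample, they were incubated with 200 nmole of a 16-mer random double-stranded DNA library for 30 min at room temperature in Tris/NaCl/DTT/glycerol buffer, washed, crosslinked with 0.1% formaldehyde, ligated by proximity, amplified by PCR and sequenced. Dividing each hexamer's read frequency for a factor by its frequency for the tag-only sample gives the binding signal.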
# ETV5 = ETV5 (Homo sapiens, UniProt P41161 1-510)
# Procedure, shortened: as §1
# SPIC = molecular target: T2, SPIC (Homo sapiens, UniProt Q8N5J4 1-248)
# T2 sequence: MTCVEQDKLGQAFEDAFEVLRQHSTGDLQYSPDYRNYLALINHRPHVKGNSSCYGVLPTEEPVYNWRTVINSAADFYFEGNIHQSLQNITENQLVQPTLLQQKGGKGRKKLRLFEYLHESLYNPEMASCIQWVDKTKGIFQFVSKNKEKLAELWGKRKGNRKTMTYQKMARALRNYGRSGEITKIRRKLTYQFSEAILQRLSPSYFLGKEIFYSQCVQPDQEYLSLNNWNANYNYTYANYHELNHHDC
# Procedure, shortened: as §1
# ELF4 = ELF4 (Homo sapiens, UniProt Q99607 1-663)
# Procedure, shortened: as §1
# ELK4 = molecular target: T3, ELK4 (Homo sapiens, UniProt P28324-2 1-405)
# T3 sequence: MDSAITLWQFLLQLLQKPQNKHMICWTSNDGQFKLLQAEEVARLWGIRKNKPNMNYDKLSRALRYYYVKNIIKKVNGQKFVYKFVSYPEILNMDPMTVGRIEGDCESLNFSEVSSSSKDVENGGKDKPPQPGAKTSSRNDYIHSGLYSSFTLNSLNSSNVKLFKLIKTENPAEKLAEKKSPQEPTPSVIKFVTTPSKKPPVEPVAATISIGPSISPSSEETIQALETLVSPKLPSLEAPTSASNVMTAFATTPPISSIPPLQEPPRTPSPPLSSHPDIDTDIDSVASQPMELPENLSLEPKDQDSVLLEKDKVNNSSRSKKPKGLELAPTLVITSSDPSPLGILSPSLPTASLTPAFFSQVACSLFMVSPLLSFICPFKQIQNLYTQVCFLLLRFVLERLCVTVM
# Procedure, shortened: as §1
# ETV2 = molecular target: T4, ETV2 (Homo sapiens, UniProt O00321 1-342)
# T4 sequence: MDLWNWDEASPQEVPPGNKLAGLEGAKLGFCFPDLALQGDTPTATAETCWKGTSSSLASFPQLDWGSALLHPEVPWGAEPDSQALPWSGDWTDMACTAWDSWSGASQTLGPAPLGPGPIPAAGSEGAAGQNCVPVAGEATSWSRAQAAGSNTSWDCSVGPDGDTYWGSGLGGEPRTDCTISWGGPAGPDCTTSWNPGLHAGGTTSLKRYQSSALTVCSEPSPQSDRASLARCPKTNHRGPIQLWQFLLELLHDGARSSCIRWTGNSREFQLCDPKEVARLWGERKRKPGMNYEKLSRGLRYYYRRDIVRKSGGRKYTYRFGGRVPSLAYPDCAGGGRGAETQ
# Procedure, shortened: as §1
# ELF3 = molecular target: T5, ELF3 (Homo sapiens, UniProt P78545 1-371)
# T5 sequence: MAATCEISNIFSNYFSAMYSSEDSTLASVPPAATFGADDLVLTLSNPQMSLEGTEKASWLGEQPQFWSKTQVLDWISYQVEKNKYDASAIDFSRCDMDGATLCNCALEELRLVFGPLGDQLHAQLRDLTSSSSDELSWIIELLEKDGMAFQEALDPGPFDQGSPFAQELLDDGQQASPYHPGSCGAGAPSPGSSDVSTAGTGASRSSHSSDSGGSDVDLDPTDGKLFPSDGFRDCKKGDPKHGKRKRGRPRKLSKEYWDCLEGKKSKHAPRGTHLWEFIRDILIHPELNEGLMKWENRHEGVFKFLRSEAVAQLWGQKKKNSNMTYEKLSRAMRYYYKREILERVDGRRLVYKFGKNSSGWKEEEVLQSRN
# Procedure, shortened: as §1
# ETV1 = ETV1 (Homo sapiens, UniProt P50549 1-477)
# Procedure, shortened: as §1
# ERF = molecular target: T6, ERF (Homo sapiens, UniProt P50548 1-548)
# T6 sequence: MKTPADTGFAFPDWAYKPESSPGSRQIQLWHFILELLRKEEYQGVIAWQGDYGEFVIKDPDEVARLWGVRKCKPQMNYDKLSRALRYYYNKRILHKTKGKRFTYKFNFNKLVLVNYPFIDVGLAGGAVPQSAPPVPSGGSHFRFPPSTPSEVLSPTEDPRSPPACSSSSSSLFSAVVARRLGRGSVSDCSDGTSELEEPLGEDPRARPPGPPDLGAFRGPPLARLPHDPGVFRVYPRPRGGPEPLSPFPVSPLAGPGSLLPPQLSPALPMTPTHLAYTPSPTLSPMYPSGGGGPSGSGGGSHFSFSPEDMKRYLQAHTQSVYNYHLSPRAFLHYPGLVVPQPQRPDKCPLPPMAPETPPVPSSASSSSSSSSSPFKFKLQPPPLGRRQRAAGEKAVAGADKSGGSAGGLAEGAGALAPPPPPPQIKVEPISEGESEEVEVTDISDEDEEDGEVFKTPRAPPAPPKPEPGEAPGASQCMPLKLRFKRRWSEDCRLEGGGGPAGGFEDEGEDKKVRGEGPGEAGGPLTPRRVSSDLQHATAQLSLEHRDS
# Procedure, shortened: as §1
# ETV3L = molecular target: T7, ETV3L (Homo sapiens, UniProt Q6ZN32 1-361)
# T7 sequence: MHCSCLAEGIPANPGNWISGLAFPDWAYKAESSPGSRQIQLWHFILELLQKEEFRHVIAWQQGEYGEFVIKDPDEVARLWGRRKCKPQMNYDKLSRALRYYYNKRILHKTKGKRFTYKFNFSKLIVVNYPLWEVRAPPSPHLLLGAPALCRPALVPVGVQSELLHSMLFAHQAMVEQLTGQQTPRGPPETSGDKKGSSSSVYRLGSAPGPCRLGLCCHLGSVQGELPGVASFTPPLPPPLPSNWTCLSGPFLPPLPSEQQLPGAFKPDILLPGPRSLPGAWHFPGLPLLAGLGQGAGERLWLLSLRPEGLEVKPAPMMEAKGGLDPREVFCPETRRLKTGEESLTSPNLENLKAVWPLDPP
# Procedure, shortened: as §1
# ETS2 = molecular target: T8, ETS2 (Homo sapiens, UniProt P15036 1-469)
# T8 sequence: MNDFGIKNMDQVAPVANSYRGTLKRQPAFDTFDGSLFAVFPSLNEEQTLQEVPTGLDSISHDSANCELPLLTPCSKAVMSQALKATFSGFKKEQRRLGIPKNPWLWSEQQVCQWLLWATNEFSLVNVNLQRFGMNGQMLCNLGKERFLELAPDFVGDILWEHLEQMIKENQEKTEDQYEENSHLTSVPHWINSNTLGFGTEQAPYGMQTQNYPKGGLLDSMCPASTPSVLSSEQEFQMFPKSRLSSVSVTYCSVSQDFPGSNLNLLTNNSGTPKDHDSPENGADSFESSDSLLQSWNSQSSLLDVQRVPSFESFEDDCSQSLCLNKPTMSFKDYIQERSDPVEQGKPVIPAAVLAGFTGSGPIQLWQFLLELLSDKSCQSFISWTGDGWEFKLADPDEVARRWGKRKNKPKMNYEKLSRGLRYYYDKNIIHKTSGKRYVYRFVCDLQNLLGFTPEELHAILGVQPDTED
# Procedure, shortened: as §1
# SPDEF = molecular target: T9, SPDEF (Homo sapiens, UniProt O95238 1-335)
# T9 sequence: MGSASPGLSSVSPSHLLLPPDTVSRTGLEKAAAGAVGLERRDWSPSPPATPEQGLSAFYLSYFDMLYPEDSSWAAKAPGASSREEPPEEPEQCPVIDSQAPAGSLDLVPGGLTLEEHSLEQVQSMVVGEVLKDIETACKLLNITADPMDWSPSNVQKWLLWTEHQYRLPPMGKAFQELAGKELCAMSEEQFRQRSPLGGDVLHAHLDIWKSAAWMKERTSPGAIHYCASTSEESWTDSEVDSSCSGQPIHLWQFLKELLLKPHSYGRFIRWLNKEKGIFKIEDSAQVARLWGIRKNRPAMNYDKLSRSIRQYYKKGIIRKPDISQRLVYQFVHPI
# Procedure, shortened: as §1
# ETV7 = molecular target: T10, ETV7 (Homo sapiens, UniProt Q9Y603 1-341)
# T10 sequence: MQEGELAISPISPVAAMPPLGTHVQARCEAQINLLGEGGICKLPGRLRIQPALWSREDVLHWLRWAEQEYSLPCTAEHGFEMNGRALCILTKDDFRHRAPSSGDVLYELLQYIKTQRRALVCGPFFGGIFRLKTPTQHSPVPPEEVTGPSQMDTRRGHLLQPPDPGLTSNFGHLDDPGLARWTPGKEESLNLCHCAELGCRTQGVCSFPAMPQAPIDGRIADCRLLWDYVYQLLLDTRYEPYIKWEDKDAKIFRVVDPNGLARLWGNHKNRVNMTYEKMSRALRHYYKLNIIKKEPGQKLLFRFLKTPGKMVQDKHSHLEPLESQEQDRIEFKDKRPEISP
# Procedure, shortened: as §1
# ELF5 = molecular target: T11, ELF5 (Homo sapiens, UniProt Q9UKW6-2 1-255)
# T11 sequence: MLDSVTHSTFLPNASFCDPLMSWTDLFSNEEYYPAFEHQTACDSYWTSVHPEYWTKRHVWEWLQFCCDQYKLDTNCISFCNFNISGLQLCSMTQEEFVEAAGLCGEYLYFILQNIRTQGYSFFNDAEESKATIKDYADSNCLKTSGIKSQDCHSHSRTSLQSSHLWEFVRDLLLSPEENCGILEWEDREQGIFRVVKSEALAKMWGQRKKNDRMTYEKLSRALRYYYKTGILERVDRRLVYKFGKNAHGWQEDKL
# Procedure, shortened: as §1
# ETV3 = molecular target: T12, ETV3 (Homo sapiens, UniProt P41162-2 1-143)
# T12 sequence: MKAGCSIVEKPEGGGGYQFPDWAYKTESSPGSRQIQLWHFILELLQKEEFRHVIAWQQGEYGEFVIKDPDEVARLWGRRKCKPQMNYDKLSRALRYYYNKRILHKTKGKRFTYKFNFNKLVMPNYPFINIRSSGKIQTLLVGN
# Procedure, shortened: as §1
# ETV6 = ETV6 (Homo sapiens, UniProt P41212 1-452)
# Procedure, shortened: as §1
# ELF4, sequence (Q99607 whole entry): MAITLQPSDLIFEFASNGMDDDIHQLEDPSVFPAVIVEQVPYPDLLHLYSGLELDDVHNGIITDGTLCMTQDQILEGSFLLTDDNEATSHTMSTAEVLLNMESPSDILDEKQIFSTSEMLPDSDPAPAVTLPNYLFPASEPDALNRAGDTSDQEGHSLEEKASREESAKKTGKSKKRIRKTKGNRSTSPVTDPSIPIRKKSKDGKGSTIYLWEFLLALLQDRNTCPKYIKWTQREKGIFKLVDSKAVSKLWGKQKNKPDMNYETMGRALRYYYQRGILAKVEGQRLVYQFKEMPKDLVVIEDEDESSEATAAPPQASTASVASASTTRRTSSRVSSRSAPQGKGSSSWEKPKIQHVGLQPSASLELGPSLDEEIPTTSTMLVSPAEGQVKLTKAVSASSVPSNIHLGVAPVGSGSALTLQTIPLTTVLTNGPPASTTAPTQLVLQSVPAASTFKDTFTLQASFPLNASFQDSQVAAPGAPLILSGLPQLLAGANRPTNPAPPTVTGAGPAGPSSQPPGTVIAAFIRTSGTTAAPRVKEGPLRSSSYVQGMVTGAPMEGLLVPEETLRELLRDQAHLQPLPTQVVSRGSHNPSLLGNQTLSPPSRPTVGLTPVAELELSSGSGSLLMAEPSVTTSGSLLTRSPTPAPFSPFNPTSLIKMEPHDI
# ETV6, sequence (P41212 whole entry): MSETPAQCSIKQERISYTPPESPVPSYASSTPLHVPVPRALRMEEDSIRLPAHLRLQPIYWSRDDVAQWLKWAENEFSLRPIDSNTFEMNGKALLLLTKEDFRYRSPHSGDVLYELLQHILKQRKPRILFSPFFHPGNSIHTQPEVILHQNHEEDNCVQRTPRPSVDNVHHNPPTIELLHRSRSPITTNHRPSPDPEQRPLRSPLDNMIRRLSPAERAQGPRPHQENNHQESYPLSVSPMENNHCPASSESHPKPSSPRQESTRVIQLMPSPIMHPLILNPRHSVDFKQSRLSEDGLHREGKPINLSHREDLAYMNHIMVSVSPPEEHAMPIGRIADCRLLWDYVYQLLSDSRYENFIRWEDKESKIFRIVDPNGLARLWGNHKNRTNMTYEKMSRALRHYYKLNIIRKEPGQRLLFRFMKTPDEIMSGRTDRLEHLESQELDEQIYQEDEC
# ETV5, sequence (P41161 whole entry): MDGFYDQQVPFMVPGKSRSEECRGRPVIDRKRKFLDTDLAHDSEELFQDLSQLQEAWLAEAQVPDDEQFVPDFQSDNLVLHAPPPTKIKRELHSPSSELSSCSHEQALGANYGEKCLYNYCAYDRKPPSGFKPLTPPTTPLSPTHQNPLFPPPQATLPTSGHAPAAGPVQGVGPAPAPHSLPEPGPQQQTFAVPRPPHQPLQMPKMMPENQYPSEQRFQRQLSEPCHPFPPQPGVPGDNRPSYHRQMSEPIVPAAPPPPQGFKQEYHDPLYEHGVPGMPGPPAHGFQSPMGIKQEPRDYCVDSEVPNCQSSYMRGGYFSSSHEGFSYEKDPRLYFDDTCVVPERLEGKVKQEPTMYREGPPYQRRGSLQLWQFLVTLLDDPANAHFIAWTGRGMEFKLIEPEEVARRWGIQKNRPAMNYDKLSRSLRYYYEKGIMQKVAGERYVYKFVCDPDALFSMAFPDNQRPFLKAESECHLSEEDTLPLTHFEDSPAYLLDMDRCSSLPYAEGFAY
# ETV1, sequence (P50549 whole entry): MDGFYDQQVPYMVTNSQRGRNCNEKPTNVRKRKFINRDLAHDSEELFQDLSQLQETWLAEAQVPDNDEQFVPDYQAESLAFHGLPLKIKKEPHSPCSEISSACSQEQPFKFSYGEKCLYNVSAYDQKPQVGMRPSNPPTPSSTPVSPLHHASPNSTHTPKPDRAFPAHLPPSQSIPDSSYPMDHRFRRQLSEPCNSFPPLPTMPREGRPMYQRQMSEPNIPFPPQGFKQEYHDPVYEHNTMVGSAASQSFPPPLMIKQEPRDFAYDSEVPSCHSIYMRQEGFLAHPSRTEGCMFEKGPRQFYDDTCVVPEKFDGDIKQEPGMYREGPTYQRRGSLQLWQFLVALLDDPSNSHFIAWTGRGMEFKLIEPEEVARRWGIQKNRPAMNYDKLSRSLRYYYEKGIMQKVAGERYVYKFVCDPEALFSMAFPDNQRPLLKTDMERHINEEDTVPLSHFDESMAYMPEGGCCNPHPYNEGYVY
Sequence,binding signal (FEV),binding signal (ETV5),binding signal (SPIC),binding signal (ELF4),binding signal (ELK4),binding signal (ETV2),binding signal (ELF3),binding signal (ETV1),binding signal (ERF),binding signal (ETV3L),binding signal (ETS2),binding signal (SPDEF),binding signal (ETV7),binding signal (ELF5),binding signal (ETV3),binding signal (ETV6)
ACCTGA,"1.13 fold enrichment (6-mer frequency, TF over GST control)","1.07 fold enrichment (6-mer frequency, TF over GST control)","1 fold enrichment (6-mer frequency, TF over GST control)","1.15 fold enrichment (6-mer frequency, TF over GST control)","1.14 fold enrichment (6-mer frequency, TF over GST control)","1.02 fold enrichment (6-mer frequency, TF over GST control)","1.14 fold enrichment (6-mer frequency, TF over GST control)","1.06 fold enrichment (6-mer frequency, TF over GST control)","1.14 fold enrichment (6-mer frequency, TF over GST control)","1.04 fold enrichment (6-mer frequency, TF over GST control)","1.03 fold enrichment (6-mer frequency, TF over GST control)","1.14 fold enrichment (6-mer frequency, TF over GST control)","1.03 fold enrichment (6-mer frequency, TF over GST control)","1.07 fold enrichment (6-mer frequency, TF over GST control)","1.07 fold enrichment (6-mer frequency, TF over GST control)","1.09 fold enrichment (6-mer frequency, TF over GST control)"
ACCCCA,"1.07 fold enrichment (6-mer frequency, TF over GST control)","1.05 fold enrichment (6-mer frequency, TF over GST control)","1.15 fold enrichment (6-mer frequency, TF over GST control)","1.12 fold enrichment (6-mer frequency, TF over GST control)","1.2 fold enrichment (6-mer frequency, TF over GST control)","1.04 fold enrichment (6-mer frequency, TF over GST control)","1.04 fold enrichment (6-mer frequency, TF over GST control)","1.06 fold enrichment (6-mer frequency, TF over GST control)","1.08 fold enrichment (6-mer frequency, TF over GST control)","1.09 fold enrichment (6-mer frequency, TF over GST control)","1.15 fold enrichment (6-mer frequency, TF over GST control)","1.02 fold enrichment (6-mer frequency, TF over GST control)","1.06 fold enrichment (6-mer frequency, TF over GST control)","1.04 fold enrichment (6-mer frequency, TF over GST control)","1.09 fold enrichment (6-mer frequency, TF over GST control)","1.02 fold enrichment (6-mer frequency, TF over GST control)"
